Reference: PubChem BioAssay (NCI)
The panel holds about 83,000 compounds, 20% with a hit somewhere; the sample as a whole holds those more often.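 Step 1: grow cells in 96-well plates. Step 2: add test compound at a single concentration. Step 3: incubate 48 h. Step 4: record percent growth.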 Unmarked numbers belong to inactive results. Calls of active or inactive are those of the source. How the source made its calls: active means growth percent below 10; inactive means the rest.

Key:
Test in all cases: NCI-60 one-dose screen, 48 h (100 = growth as untreated, 0 = no growth, -100 = all killed)
[1] = tested on: NCI-H460 lung; conditions: 10 µM unless noted
[2] = tested on: 786-0 renal; conditions: 10 µM unless noted
[3] = tested on: COLO 205 colon; conditions: 10 µM
[4] = tested on: MALME-3M melanoma; conditions: 10 µM unless noted
[5] = tested on: RXF 393 renal; conditions: 10 µM unless noted
[6] = tested on: SF-295 CNS; conditions: 10 µM unless noted
[7] = tested on: SF-539 CNS; conditions: 10 µM unless noted
[8] = tested on: UACC-257 melanoma; conditions: 10 µM unless noted
[9] = tested on: HT29 colon; conditions: 10 µM unless noted
[10] = tested on: SK-MEL-5 melanoma; conditions: 10 µM unless noted
[11] = tested on: SK-MEL-2 melanoma; conditions: 10 µM unless noted
[12] = tested on: UO-31 renal; conditions: 10 µM unless noted
[13] = tested on: TK-10 renal; conditions: 10 µM unless noted
[14] = tested on: ACHN renal; conditions: 10 µM unless noted
[15] = tested on: HL-60(TB) leukemia; conditions: 10 µM unless noted
[16] = tested on: MOLT-4 leukemia; conditions: 10 µM
[17] = tested on: T-47D breast; conditions: 10 µM unless noted
[18] = tested on: SW-620 colon; conditions: 10 µM unless noted
[19] = tested on: HCC-2998 colon; conditions: 10 µM unless noted
[20] = tested on: A498 renal; conditions: 10 µM unless noted

SMILES	growth [1] [%]	growth [2] [%]	growth [3]	growth [4] [%]	growth [5] [%]	growth [6]	growth [7]	growth [8] [%]	growth [9]	growth [10] [%]	growth [11] [%]	growth [12] [%]	growth [13] [%]	growth [14] [%]	growth [15]	growth [16] [%]	growth [17] [%]	growth [18] [%]	growth [19] [%]	growth [20] [%]
COc1ccc(-c2ccc(OC)c(OC)c2OC)cc1	12	21.3	-13.5% (active)	33.2	11.2	-9.72% (active)	3.98% (active)	43.2	-4.61% (active)	15.3	24	39.4	16.2	55.8	-19.1% (active)	22.7	27	11.6	23.7	–
CC1(C)N=C(N)N=C(N)N1c1ccc(CCCCc2ccc(S(=O)(=O)F)cc2)cc1	12.3	25.1	41.9%	52.8	43.2	7.77% (active)	28.6%	39.1	8.88% (active)	19.3	56.1	104	14.1	39.2	21.2%	25.3	16.6	19.4	45.3	42.3
Oc1ccc(O)c2c1C1(Cl)C(Cl)=C(Cl)C2(Cl)C1(Cl)Cl	55.3	69.1	72%	20	29.8	21.7%	68.2%	46.6	66.4%	42.3	31.3	44.2	75.4	48.2	31%	54.3	19.4	56.9	–	34.9
